This passage reports Potency results from PubChem BioAssay (NCATS).

Results filed as inconclusive are left out. Entries that show only a call come without a potency. The source made the active and inactive calls. Calls follow the shape of the dose curve; as a rule, active = well fitted inhibition curve with a large enough effect; inconclusive = small, poorly fitted or top-dose-only effect, or effect the other way; inactive = flat fitted curve, though single readings scatter.

Chain of ATP-dependent 6-phosphofructokinase (Trypanosoma brucei brucei) (O15648 whole entry, looked up): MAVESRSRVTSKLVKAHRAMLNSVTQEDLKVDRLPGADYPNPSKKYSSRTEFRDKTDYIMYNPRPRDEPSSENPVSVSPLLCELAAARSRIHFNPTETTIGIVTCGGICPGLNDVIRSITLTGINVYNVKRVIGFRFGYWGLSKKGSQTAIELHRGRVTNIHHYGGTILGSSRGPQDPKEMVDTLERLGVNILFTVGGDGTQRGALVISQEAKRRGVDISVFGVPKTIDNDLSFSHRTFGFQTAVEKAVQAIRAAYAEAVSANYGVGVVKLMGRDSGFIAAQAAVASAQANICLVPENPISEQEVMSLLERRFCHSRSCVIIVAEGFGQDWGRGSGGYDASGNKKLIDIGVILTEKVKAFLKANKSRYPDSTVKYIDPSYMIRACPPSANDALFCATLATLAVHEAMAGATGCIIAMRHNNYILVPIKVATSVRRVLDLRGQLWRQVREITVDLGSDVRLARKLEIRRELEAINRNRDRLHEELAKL

The test has as its target ATP-dependent 6-phosphofructokinase (Trypanosoma brucei brucei) (UniProt O15648). Nature of the test: qHTS Assay to Find Inhibitors of T. brucei phosphofructokinase: hit validation (AID 492961).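 Also: luminescence reports ADP formed as PFK phosphorylates fructose-6-phosphate with ATP.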 The conditions noted are these: T. brucei PFK, ADP-Glo luminescence; series mostly up to 51.4 µM. The method in brief:
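Measures ADP output of PFK (1.25 nM) at 0.1 mM ATP, 0.5 mM F6P, pH 8.0 TEA buffer with 5 mM MgCl2. No-enzyme wells define full inhibition; uninhibited enzyme wells define zero.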
(In general: qHTS replaces the single test concentration by a dilution series.)
Consider `CCCCC(CC)CCC(CC(C)C)OS(=O)(=O)O` (configuration not stated), for which the Potency entry was “inactive”.
With `CC(C)c1nc(N(C)S(C)(=O)=O)nc(-c2ccc(F)cc2)c1/C=C/C(O)CC(O)CC(=O)O` (configuration not stated), the Potency result was “inactive”.
Turning to `CCN(CC)CCC(=O)N1c2ccccc2Sc2ccc(C(F)(F)F)cc21`, the Potency result was “inactive”.
In the case of `Oc1cc(O)cc(O)c1`, the Potency result was “inactive”.
`CC(=O)Oc1cc(C(F)(F)F)ccc1C(=O)O`: the Potency entry is “inactive”.
Take `CN(Cc1ccccc1)Cc1ccccc1`: the Potency result was “inactive”.
Turning to `Cc1ncc(C[n+]2csc(CCOP(=O)(O)O)c2C)c(N)n1`, the Potency entry is “inactive”.
The value for `CC/C=C\C/C=C\C/C=C\C/C=C\C/C=C\CCCC(=O)O` was “inactive”.
With `C=C1C(CCl)(CCl)C2(Cl)C(Cl)C(Cl)C1(Cl)C2(Cl)Cl` (configuration not stated), the Potency result was “inactive”.
The value for `Cc1ccc(S(=O)(=O)NCl)cc1` was “inactive”; that for `CN1C(=O)C[C@@H](C(=O)N[C@@H](Cc2cnc[nH]2)C(=O)N2CCC[C@H]2C(N)=O)NC1=O` was “inactive”.
The value for `Cc1ncc(COP(=O)(O)O)c(CN)c1O` was “inactive”.
Turning to `CC1(O)CCC(C(C)(C)O)CC1` (configuration not stated), the Potency result was “inactive”.
Turning to `COc1ccc2c(c1)OC(C)(C)C(c1ccccc1)C2c1ccc(OCCN2CCCC2)cc1` (configuration not stated), the Potency entry is “inactive”.
The value for `CCCCCCCCCCCC(=O)OCC(O)CO` (configuration not stated) was “inactive”.
As to `CC(=O)N=c1sc(S(N)(=O)=O)nn1C`, the Potency result is “inactive”.
For `S=C=Nc1ccc(N=C=S)cc1`, the Potency result was “inactive”.
